According to PubChem BioAssay (NCATS):
Inconclusive results are not listed. The source made the active and inactive calls. Unless noted, calls follow the shape of the dose curve; as a rule, active = well fitted curve in the direction sought with a large enough effect; inconclusive = small, poorly fitted or top-dose-only effect, or another doubt; inactive = no such curve, though single readings can be large; an effect the other way counts as inactive or inconclusive.

Experiments:
[1] = AP1 Signaling Pathway (AID 357; active = well fitted curve in either direction with a large enough effect, not every such curve was filed as active;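 also: ME-180 reporter cells stimulated with EGF at its EC50 level; % is scaled to controls: 0 for no effect and ±100 for the full control effect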); conditions: ME-180 AP-1-bla reporter, EGF-induced, beta-lactamase ratio, 5 h; at 7.69 µM (top of the series) unless noted
Summary of the method: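 Read-out was the 460nm/530nm emission ratio (excitation 405nm) after CCF4 loading for 2.5 hours at room temperature. Cells carried an AP-1-driven beta-lactamase reporter, were stimulated with EC50 EGF plus compound for 5 hours, and AC50 values came from titrations.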

[2] = target: Cytochrome P450 1A2 (Homo sapiens) (UniProt P05177); assay: p450-cyp1a2 (AID 410; calls by dose curve; also: potency is read from the fitted curve at half-maximal effect;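 as to activity change, negative = inhibition: -100% = full effect of reference inhibitor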)
Cytochrome P450 1A2 (Homo sapiens), sequence (P05177 whole entry, looked up): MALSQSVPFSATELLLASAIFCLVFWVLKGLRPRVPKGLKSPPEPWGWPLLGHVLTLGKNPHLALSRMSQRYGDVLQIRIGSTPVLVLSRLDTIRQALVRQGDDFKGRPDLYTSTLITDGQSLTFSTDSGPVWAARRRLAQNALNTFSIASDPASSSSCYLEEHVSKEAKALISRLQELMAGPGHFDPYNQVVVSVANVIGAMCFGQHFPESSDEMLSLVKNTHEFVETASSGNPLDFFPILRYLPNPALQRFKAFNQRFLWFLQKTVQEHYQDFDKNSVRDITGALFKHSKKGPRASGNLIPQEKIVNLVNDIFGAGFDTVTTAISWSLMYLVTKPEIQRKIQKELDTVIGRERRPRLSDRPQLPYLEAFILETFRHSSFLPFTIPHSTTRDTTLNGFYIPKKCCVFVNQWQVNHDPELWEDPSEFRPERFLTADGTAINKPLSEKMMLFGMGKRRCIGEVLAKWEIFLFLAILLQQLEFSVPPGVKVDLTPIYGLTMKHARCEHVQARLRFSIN
Summary of the method: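 Read-out is luminescence from luciferin produced by CYP1A2 demethylation of Luciferin-ME (100uM, at Km). Detection reagent stopped the 60 min NADPH-dependent reaction; signals were normalized to 57 uM furafylline.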

[3] = NFAT Signaling Pathway (AID 444; active = well fitted curve in either direction with a large enough effect, not every such curve was filed as active;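 also: carbachol stimulus at about its EC50 of 1 µM final; % is scaled to controls: 0 for no effect and ±100 for the full control effect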); conditions: Jurkat NFAT-bla M1, carbachol, beta-lactamase ratio, 5 h; at 7.69 µM (top of the series) unless noted
Summary of the method: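 Jurkat cells with NFAT-driven β-lactamase reporter and co-expressed M1 receptor, stimulated with carbachol (final 1 uM, ~EC50), compound titration, 5 h at 37 °C. CCF4 loaded 1 h at RT; 460/530 nm ratio gave %activity and AC50.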

[4] = Stat Signaling Pathway (AID 446; active = well fitted curve in either direction with a large enough effect, not every such curve was filed as active;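 also: ME-180 cervical cancer cells given 40 pM IL-6 alongside compound; SIE-controlled beta-lactamase reporter measured as 460/530 nm FRET emission ratio; % is scaled to controls: 0 for no effect and ±100 for the full control effect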); conditions: ME-180 SIE beta-lactamase reporter, IL-6 stimulated, 5 h; at 7.69 µM (top of the series) unless noted
Summary of the method: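 Emission at 460 and 530 nm (excitation 405 nm) reports SIE-controlled beta-lactamase in ME-180 cells. Cells received compound with 40 pM IL-6 for 5 hrs at 37 C; data scaled between 300 pM IL-6 and 125 nM JAK-inhibitor controls.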

[5] = target: Glucocorticoid receptor (Homo sapiens) (UniProt P04150); assay: GR-EFC Redistribution (AID 451; calls by dose curve; also: potency is read from the fitted curve at half-maximal effect); conditions: CHO-K1 GR-EFC translocation, beta-gal luminescence, 2 h
Glucocorticoid receptor (Homo sapiens), sequence (P04150 whole entry, looked up, the tested form may be a part): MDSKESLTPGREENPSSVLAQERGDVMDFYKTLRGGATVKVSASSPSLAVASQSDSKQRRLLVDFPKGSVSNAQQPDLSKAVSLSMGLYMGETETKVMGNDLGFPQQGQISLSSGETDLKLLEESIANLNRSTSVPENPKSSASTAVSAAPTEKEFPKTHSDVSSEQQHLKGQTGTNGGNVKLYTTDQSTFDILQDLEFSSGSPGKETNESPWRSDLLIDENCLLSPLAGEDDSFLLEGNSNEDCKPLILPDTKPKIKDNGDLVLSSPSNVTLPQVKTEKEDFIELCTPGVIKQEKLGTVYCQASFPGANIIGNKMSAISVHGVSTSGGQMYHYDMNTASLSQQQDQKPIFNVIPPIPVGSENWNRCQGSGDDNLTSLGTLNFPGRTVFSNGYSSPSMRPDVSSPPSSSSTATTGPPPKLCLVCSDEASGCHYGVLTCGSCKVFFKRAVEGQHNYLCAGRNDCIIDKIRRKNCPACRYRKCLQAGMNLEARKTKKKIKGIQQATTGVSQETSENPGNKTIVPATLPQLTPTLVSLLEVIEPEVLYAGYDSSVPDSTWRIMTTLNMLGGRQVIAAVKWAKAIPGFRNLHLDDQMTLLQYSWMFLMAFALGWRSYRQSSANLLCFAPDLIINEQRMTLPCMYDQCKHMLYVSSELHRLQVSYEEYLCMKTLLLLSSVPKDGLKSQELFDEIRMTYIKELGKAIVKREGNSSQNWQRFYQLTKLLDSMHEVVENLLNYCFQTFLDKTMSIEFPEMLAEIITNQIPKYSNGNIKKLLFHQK
Summary of the method: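 CHO-K1 cells expressing nuclear EA and GR-ED fragments of b-gal; compounds titrated up to 46 uM final, 2 h at 37 C. GR nuclear translocation read as complemented b-gal luminescence after 1 h RT detection.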

[6] = target: Mitogen-activated protein kinase 10 (Mus musculus) (UniProt Q61831); assay: JNK3 AlphaScreen Assay (AID 530; active = well fitted curve in either direction with a large enough effect, not every such curve was filed as active;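 also: kinase came from lysate of stimulated human HepG2 cells; signal reports phosphorylation of biotinylated GST-cJun 1-79 at Ser73 with 10 µM ATP; % is scaled to controls: 0 for no effect and ±100 for the full control effect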)
Summary of the method: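 HepG2 lysate (IL-1b/TNFa pre-activated) + biotin-GST-cJun 1-79 + anti-pSer73 cJun; cpd titration, 15 min RT; ATP 10 uM start; Tris pH 7.6, MgCl2, DTT, vanadate; beads in EDTA buffer; AlphaScreen.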

[7] = target: 3',5'-cyclic-AMP phosphodiesterase 4B (Homo sapiens) (UniProt Q07343); assay: qHTS Assay for Inhibitors of PDE-IV (AID 607; active = well fitted activation curve with a large enough effect in the main read-out, with a control signal flat, not every such curve was filed as active; also: % of control where 0% means no effect)
3',5'-cyclic-AMP phosphodiesterase 4B (Homo sapiens), sequence (Q07343 whole entry, looked up): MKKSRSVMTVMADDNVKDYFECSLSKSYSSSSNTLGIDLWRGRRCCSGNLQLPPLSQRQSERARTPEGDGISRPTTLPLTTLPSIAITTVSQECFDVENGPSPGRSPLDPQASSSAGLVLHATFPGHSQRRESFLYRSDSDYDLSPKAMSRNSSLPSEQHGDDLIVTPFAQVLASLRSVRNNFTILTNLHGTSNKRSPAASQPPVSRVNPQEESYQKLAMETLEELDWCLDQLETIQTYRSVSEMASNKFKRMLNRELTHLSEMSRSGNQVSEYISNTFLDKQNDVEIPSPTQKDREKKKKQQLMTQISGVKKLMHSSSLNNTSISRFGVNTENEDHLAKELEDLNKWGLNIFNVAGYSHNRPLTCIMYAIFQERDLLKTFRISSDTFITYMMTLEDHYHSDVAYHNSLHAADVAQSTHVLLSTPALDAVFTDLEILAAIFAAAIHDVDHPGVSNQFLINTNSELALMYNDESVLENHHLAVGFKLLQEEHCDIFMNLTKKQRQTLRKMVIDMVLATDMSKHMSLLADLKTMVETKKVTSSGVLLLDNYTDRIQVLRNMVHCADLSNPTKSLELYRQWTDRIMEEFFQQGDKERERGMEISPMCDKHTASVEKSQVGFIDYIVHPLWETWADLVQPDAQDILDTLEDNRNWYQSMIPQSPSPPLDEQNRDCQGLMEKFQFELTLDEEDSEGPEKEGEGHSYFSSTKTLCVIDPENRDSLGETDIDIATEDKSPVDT
Summary of the method: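 The readout is membrane depolarisation from a cAMP-sensing CNG channel, detected with a potential dye at ex 535/em 590. Cells were HEK293-derived (endogenous PDE-IV) at 1000 cells/well, titrated up to 22.9 uM final.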

[8] = target: Cytochrome P450 3A4 (Homo sapiens) (UniProt P08684); assay: qHTS Assay for Inhibitors and Substrates of Cytochrome P450 3A4 (AID 884); also: potency is read from the fitted curve at half-maximal effect; nearly all actives have a fitted effect of over 50% in size
Cytochrome P450 3A4 (Homo sapiens), sequence (P08684 whole entry, looked up): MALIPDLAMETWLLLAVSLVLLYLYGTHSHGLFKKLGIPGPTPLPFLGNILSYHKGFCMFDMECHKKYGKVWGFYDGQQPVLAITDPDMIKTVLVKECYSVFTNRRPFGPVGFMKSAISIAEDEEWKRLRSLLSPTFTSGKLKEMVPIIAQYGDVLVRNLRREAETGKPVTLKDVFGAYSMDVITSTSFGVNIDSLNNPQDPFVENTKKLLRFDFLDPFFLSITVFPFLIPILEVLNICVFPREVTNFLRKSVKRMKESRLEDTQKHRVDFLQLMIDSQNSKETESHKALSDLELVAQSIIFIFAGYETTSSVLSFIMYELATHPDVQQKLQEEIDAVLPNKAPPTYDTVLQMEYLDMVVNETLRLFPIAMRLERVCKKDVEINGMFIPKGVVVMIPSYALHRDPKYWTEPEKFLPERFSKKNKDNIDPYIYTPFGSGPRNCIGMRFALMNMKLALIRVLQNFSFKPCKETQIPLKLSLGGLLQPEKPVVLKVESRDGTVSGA
Summary of the method: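 Luminescent readout of luciferin produced by CYP3A4 (20 nM) dealkylation of Luciferin-PPXE, 25 uM (its KM). NADPH-driven reaction ran 60 min at RT after 10 min compound preincubation; data scaled to 57 uM ketoconazole as 100% inhibition.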

[9] = target: Cytochrome P450 3A4 (Homo sapiens) (UniProt P08684); assay: qHTS Assay for Activators of Cytochrome P450 3A4 (AID 885); also: nearly all actives have a fitted effect of over 65% in size
Summary of the method: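 Activators are scored by enhanced luminescence from CYP3A4 conversion of luciferin-PPXE (25uM, equal to KM) to luciferin, after 60 min at RT with an NADPH-regenerating system.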

[10] = qHTS Assay for Lipid Storage Modulators (AID 1519; calls by dose curve); conditions: Drosophila S3 cells, BODIPY lipid droplet/cell ratio, laser cytometry, cells loaded with oleic acid; for activity change, negative = inhibition: at 57.5 µM (top of the series)
Summary of the method: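 Cells seeded at 5,000 per well were treated with compounds over a concentration series and loaded with oleic acid (400 uM, as added). Lipid droplet fluorescence (488 nm excitation, 500-530 nm channel) was read by laser-scanning cytometry and normalized to 20 uM Triacsin C.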

[11] = target: Dual specificity protein kinase CLK4 (Homo sapiens) (UniProt Q9HAZ1); assay: qHTS Assay for Inhibitors of CDC-like Kinase 4 (Kinase-Glo Assay) (AID 1770); also: nearly all actives have a fitted effect of over 65% in size; also: potency is read from the fitted curve at half-maximal effect
Dual specificity protein kinase CLK4 (Homo sapiens), sequence (Q9HAZ1 whole entry, looked up): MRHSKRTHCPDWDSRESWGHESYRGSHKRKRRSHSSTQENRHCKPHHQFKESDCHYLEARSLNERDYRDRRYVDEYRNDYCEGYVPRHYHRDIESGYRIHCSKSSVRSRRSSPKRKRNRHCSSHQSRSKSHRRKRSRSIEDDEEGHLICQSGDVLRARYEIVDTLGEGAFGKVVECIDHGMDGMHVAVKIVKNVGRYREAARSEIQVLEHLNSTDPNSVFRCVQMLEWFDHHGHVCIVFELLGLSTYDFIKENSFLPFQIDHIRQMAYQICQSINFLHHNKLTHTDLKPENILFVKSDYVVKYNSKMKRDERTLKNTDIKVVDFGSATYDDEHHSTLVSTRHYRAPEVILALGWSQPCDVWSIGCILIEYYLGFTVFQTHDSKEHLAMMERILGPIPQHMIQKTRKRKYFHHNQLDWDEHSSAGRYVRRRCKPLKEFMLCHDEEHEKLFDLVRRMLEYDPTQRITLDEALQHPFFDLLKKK
Summary of the method: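 Luminescent ATP-depletion read-out (Kinase-Glo) after 4.5 h room-temperature reaction of Clk4 (25 nM final) with RS peptide (100 uM) and ATP (1 uM), pH 7.5 Tris buffer with MgCl2 and DTT.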

[12] = target: Dual specificity protein kinase CLK4 (Homo sapiens) (UniProt Q9HAZ1); assay: qHTS Assay for Inhibitors of CDC-like Kinase 4 (ADP-Glo Assay) (AID 1771); also: nearly all actives have a fitted effect of over 70% in size; also: potency is read from the fitted curve at half-maximal effect
Summary of the method: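 In this ADP-Glo format, 1 uM ATP and 100 uM RS peptide served as substrates for 25 nM Clk4 in Mg2+/EGTA/DTT/Triton buffer; reactions ran 1 hr at room temperature before luminescent ADP quantification.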

[13] = target: Dual specificity protein kinase CLK4 (Homo sapiens) (UniProt Q9HAZ1); assay: qHTS Assay for Inhibitors of CDC-like Kinase 4 (ADP-FP Assay) (AID 1795); also: nearly all actives have a fitted effect of over 60% in size; also: potency is read from the fitted curve at half-maximal effect
Summary of the method: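 Kinase activity was measured as ADP production using Transcreener orange tracer (4 nM) and ADP antibody (1 ug/mL) fluorescence polarization, with ADP calculated from a calibration curve. The 1 h reaction contained 6.25 nM Clk4, 1 uM ATP and 100 uM RS peptide at pH 7.5 with Mg2+.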

[14] = target: Ubiquitin carboxyl-terminal hydrolase 1 (Homo sapiens) (UniProt O94782); assay: Inhibitors of USP1/UAF1: Pilot qHTS (AID 504865);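 also: rhodamine fluorescence freed from ubiquitin-rhodamine substrate followed over time; top concentration of the series differs between compounds; % is scaled to controls: 0 for no effect and ±100 for the full control effect; nearly all actives have a fitted effect of over 35% in size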
Ubiquitin carboxyl-terminal hydrolase 1 (Homo sapiens), sequence (O94782 whole entry, looked up): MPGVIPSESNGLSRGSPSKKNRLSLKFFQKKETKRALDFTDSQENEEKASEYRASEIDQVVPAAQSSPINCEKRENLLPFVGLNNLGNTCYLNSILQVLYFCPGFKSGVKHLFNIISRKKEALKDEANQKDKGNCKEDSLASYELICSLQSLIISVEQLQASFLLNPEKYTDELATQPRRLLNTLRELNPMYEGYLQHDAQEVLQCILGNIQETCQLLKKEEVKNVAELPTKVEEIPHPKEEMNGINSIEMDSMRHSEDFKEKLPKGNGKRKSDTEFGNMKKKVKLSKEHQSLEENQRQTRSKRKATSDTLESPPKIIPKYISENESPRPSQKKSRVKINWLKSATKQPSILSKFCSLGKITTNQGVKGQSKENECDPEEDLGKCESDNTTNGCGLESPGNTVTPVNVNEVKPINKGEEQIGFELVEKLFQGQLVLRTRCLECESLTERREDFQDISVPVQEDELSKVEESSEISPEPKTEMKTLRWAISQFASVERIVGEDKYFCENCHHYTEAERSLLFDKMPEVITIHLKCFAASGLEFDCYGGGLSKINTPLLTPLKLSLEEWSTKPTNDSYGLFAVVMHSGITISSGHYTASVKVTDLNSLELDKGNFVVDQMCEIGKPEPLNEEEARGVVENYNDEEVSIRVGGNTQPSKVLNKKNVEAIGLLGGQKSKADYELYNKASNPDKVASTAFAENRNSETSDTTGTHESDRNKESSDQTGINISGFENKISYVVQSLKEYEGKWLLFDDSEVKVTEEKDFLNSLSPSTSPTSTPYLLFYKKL
Summary of the method: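 Deubiquitinase activity followed as kinetic rhodamine fluorescence release from 150 nM Ub-Rho. 1 nM USP1/UAF1 with compound, after 15 min room-temperature preincubation, in HEPES pH 7.8 buffer containing TCEP, EDTA, BSA and Tween-20.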

[15] = Primary qHTS for small molecule stabilizers of the endoplasmic reticulum resident proteome: Secreted ER Calcium Modulated Protein (SERCaMP) assay (AID 1508630); also: % is scaled to controls: 0 for no effect and ±100 for the full control effect
Summary of the method: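 The SH-SY5Y reporter protocol was run at 3 concentrations up to 38.3 uM (primary) or 11 concentrations (follow-up): 16 h compound, 100 nM thapsigargin for 4 h, then extracellular luciferase luminescence.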

[16] = target: Glucocorticoid receptor (Homo sapiens) (UniProt P04150); assay: GR-GFP Redistribution (AID 450;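 active = compounds whose dose series gives a full or clear partial fitted curve of increased nuclear translocation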; also: potency is read from the fitted curve at half-maximal effect); conditions: U2OS GR-GFP nuclear translocation, laser cytometry, 2 h
[17] = qHTS Assay for Identification of Small Molecule Agonists for Hypoxia Response Element Signaling Pathway (AID 914; active = well fitted activation curve with a large enough effect in the signal ratio, with a control signal flat, not every such curve was filed as active; the % refers to the signal ratio; also: potency is read from the fitted curve at half-maximal effect); conditions: ME-180 (cervical carcinoma) HRE-bla reporter, beta-lactamase ratio, CoCl2, 17 h; activation: stronger effect = higher value
Summary of the method: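 In Opti-MEM containing 0.5% dialyzed FBS and 10 mM HEPES, ME-180 HRE-bla cells received a compound titration and EC50 CoCl2. They were incubated 17 hours, then CCF4-loaded 2.5 hours at room temperature before ratio reading.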

[18] = measured here: cell count channel max response
[19] = measured here: lipid channel max response

COc1ccccc1-c1cncnc1NCCNC(C)=O
inactive: activity change, negative = inhibition [1] -8.57% | Potency [2] | activity change, negative = inhibition [3] 1.19% | activity, negative = inhibition [4] 2.82% | Potency [5] > 46 µM | outcome [6] | Potency [7] | Potency [9] | activity change, negative = inhibition [10] 0.0705% | Potency [11] | Potency [12] | Potency [13] | Potency [14] | Potency [15]
19.9%: max response [10, 18]
active: Potency [8] 2 µM
19%: max response [10, 19]

O=c1c(-c2ccc(F)cc2)nc2cnc(N3CCNCC3)nc2n1C1CC1
inactive: Potency [16] > 9.22 µM | Potency [5] > 46 µM | outcome [6] | Potency [7] | Potency [9] | activity change, negative = inhibition [10] 2.85% | Potency [11] | Potency [12] | Potency [13] | Potency [14] | Potency [15]
28.4%: max response [10, 19]
26.5%: max response [10, 18]
active: Potency [2] 2.51 µM | Potency [17] 2.51 µM

CCNc1ncc2nc(-c3cn(C)c4ccccc34)c(=O)n(C)c2n1
27.7%: max response [10, 19]
active: Potency [2] 0.1 µM
inactive: activity change, negative = inhibition [1] -15.1% | activity change, negative = inhibition [3] 2.68% | activity, negative = inhibition [4] -2.13% | Potency [16] > 9.22 µM | Potency [5] > 46 µM | outcome [6] | Potency [9] | activity change, negative = inhibition [10] 8.66% | Potency [11] | Potency [12] | Potency [13] | Potency [14] | Potency [15]
19.5%: max response [10, 18]

c1csc(CNc2ncnc3ccc(-c4ccoc4)cc23)c1
14.7%: max response [10, 19]
15.9%: max response [10, 18]
inactive: activity change, negative = inhibition [3] 1.06% | activity, negative = inhibition [4] -21% | Potency [16] > 46 µM | Potency [5] > 46 µM | outcome [6] | Potency [7] | Potency [9] | activity change, negative = inhibition [10] -0.111% | Potency [15]
active: Potency [2] 3.16 µM | Potency [8] 7.94 µM | Potency [11] 0.251 µM | Potency [12] 0.355 µM | Potency [13] 0.0501 µM

COc1ccc(-n2c(=O)c(-c3cn(C)c4ccccc34)nc3cnc(N4CCOCC4)nc32)cc1
9.94%: max response [10, 19]
inactive: activity change, negative = inhibition [1] 11.1% | activity change, negative = inhibition [3] -2.62% | activity, negative = inhibition [4] 3.33% | Potency [16] > 9.22 µM | Potency [5] > 46 µM | outcome [6] | Potency [7] | activity change, negative = inhibition [10] 7.4% | Potency [11] | Potency [12] | Potency [13] | Potency [14] | Potency [15]
active: Potency [2] 31.6 µM
4.27%: max response [10, 18]

CCNc1ncc2nc(-c3ccc(OC)cc3)c(=O)n(CCOC)c2n1
20.7%: max response [10, 18]
27.3%: max response [10, 19]
inactive: activity change, negative = inhibition [1] -6.96% | activity change, negative = inhibition [3] 6.8% | activity, negative = inhibition [4] -11.3% | Potency [16] > 9.22 µM | Potency [5] > 46 µM | outcome [6] | Potency [7] | Potency [9] | activity change, negative = inhibition [10] 4.42% | Potency [11] | Potency [12] | Potency [13] | Potency [14] | Potency [15]
active: Potency [2] 1.26 µM
